Rows were chosen to be rich in hits. Some 12% of all compounds tested hit in one or more screens of this group.
SARS PLpro yeast = inhibitors of SARS-CoV papain-like protease in yeast; AID 485353; actives 0.19% (n = 330,000); Potency, µM (series often up to 32.9 µM), for inactives: at the highest dose activity, positive = growth rescue, actives largely listed as activators; S. cerevisiae expressing SARS-CoV PLpro, growth rescue; calls by dose curve; also: 0% is about no effect; nearly all actives have a fitted effect of over 55% in size
Sm TGR inh = inhibitors of Schistosoma mansoni thioredoxin glutathione reductase. actives 3% (n = 360,000). Potency, µM (highest dose often 114 µM), for the others: at the top dose activity change, negative = inhibition, usual class: inhibitors. purified TGR, DTNB reduction, TNB absorbance 405 nm; also: % is scaled to controls: 0 for no effect and ±100 for the full control effect; nearly all actives have a fitted effect of over 60% in size
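TGR 20 nM + NADPH 100 uM (dispensed conc.), cpd preinc 15 min RT; start with NADPH (500 uM addition) then DTNB (15 mM addition). Kinetic TNB absorbance, 405 nm filter. Four-parameter Hill fit across titration.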
Pf growth 48h = P. falciparum growth inhibition at 48 hours (one generation); P. falciparum luciferase growth in erythrocytes, 48 h; Potency, µM (series often up to 28.7 µM), without a hit: at the highest dose activity change, negative = inhibition, actives largely listed as inhibitors; actives 5.9% (n = 310,000); AID 504832; also: % is scaled to controls: 0 for no effect and ±100 for the full control effect
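Firefly luciferase activity from engineered P. falciparum reports growth; inhibitors lower the luminescent signal. Cultures contained 2% hematocrit erythrocytes at 0.1% final parasitemia.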
AmpC inh no detg = inhibitors of E. coli AmpC beta-lactamase without detergent | P00811 | actives 0.52% (n = 330,000) | AID 485341 | Potency, µM (top dose mostly 57.1 µM), for inactives: top-dose activity change, negative = inhibition, most hits filed as inhibitors | AmpC nitrocefin hydrolysis, absorbance 480 nm, 0.0001% Triton;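 also: plate controls were no compound for no effect and no enzyme for full effect; nearly all actives have a fitted effect of over 20% in size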
Target sequence (P00811 whole entry, looked up): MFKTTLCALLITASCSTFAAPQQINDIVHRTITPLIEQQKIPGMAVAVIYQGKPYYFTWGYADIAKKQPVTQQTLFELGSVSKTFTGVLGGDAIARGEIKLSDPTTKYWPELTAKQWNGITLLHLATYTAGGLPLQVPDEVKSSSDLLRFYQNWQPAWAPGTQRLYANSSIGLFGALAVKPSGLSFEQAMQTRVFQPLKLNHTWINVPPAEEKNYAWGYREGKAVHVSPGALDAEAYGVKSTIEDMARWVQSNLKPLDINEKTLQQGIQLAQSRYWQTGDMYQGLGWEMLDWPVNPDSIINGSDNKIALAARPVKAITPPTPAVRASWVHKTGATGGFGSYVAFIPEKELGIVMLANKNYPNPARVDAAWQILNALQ
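20 mM phosphate pH 7.0 + 0.01% (detergent screen) or 0.0001% Triton X-100; 5.3 nM AmpC reagent; cpd preinc 15 min RT; nitrocefin (800 uM stock) to start; A480 q20 s × 4 min; Activity was normalised to no-enzyme and no-compound control wells.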
Pf growth 96h = P. falciparum growth inhibition at 96 hours | P. falciparum luciferase reporter growth, 96 h | Potency, µM (top dose mostly 28.7 µM), without a hit: at the top dose activity change, negative = inhibition, usual class: inhibitors | actives 6.9% (n = 320,000); also: % is scaled to controls: 0 for no effect and ±100 for the full control effect
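Plates of compound plus infected erythrocytes (2% hematocrit, 0.05% parasitemia final) incubate 96 hours, 37 C, 5% CO2. Detection reagent added; reduced luminescence from the parasites' luciferase reporter flags inhibition.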
AmpC detergent = AmpC beta-lactamase inhibition with detergent present; P00811; AmpC hydrolysis of nitrocefin, absorbance 480 nm, 0.01% Triton; AID 485294; Potency, µM (top dose mostly 114 µM), for the others: top-dose activity change, negative = inhibition, actives largely listed as inhibitors; actives 0.041% (n = 370,000);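 also: 0% = no-compound wells and -100% = no-enzyme wells; nearly all actives have a fitted effect of over 25% in size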
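AmpC (5.3 nM in the dispensed reagent) in 20 mM phosphate pH 7.0 with 0.01% (detergent screen) or 0.0001% Triton X-100 was preincubated with compounds for 15 min at room temperature. Nitrocefin was then added from an 800 uM solution, and hydrolysis was followed at 480 nm.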
Numbers without * were called inactive; i = inactive; u = inconclusive; x = not tested or not shown; [ ] = another dose, or the depositor's remark. Unless noted, calls follow the shape of the dose curve; as a rule, active = well fitted curve in the direction sought with a large enough effect; inconclusive = small, poorly fitted or top-dose-only effect, or another doubt; inactive = no such curve, though single readings can be large; an effect the other way counts as inactive or inconclusive. Potency is read from the fitted curve at half-maximal effect.

SMILES | SARS PLpro yeast | Sm TGR inh | Pf growth 48h | AmpC inh no detg | Pf growth 96h | AmpC detergent
COC(=O)C1=C(c2cccc3c2S(=O)(=O)c2ccccc2-3)C[C@@H]2CC[C@H]1N2C(=O)N1CCc2cc(OC)c(OC)cc2C1 | 1.1% | -5.3% | 3.7µM* | 121.7% | u | u
COCCN(C(=O)CNC(=O)c1ccco1)C(C(=O)NC1CCCC1)c1ccccc1F (centres undefined) | 0.0% | 3.2% | 24.5% | 0.0% | 11.5% | 3.3%
COC(=O)C1C(=O)C2=C(CC1C)NC(C)=C(C(=O)OC1CCCC1)C2c1ccc(N(C)C)cc1 (centres undefined) | 0.1% | 2.7% | 5.22µM* | 132.9% | -6.9% | -15.6%
O=S1(=O)CCN2C(c3cccc4ccccc34)=CSC2=N1 | -0.8% | 7.9% | -12.1% | -19.5% | -47.1%[5.75 µM] | -15.4%
Cc1ccc(S(=O)(=O)N2CCCCC2)cc1NC(=O)COC(=O)c1ccc2c(c1)OCO2 | -5.8% | 3.8% | -10.2% | -33.2% | 34.2% | u
Cc1ccc(-c2nc(S(=O)(=O)c3ccc(C)cc3)c(SCC(N)=O)o2)cc1 | 0.5% | -13.6% | -56.7% | -12.2% | 36.7% | -1.8%
O=[N+]([O-])c1cc(S(=O)(=O)N2CCCC2)ccc1SCCO | 2.4% | -0.8% | -13.0% | -38.7% | -3.7% | -0.6%
NS(=O)(=O)c1ccc(CCNC(=O)CSc2nc3ccsc3c(=O)n2C2CC2)cc1 | -9.5% | -2.5% | -5.9% | -8.8% | 50.2% | 0.2%
CCOc1cc(CNc2ccc(N3CCN(C(C)=O)CC3)cc2)cc(Br)c1OC | 28.7% | -20.0% | u | 250.0% | u | u
O=C(CCN1CCN(C(=O)c2ccccc2)CC1)c1ccc(Br)cc1 | -25.4% | 0.316µM* | u | 79.6% | u | 2.4%
CSc1nc(NCC(C)O)c2c3c(sc2n1)CN(C)CC3 (centres undefined) | -0.6% | -19.5% | u | -1.9% | 6.57µM* | -0.2%
O=C(c1cc2ccccc2oc1=O)N1CCN(c2ccc(Cl)cc2)CC1 | x | 0.8% | x | x | x | 21.3%
CC(=O)N1CCc2cc(S(=O)(=O)NC(C(=O)Nc3ccc(C)cc3C)C(C)C)ccc21 (centres undefined) | x | -3.8% | x | x | x | 2.8%
CCc1ccccc1NC(=O)C1CCCN(c2ncnc3onc(C)c23)C1 (centres undefined) | x | 1.5% | x | x | x | 17.5%
COc1ccc2c(/C=N/NS(=O)(=O)c3ccc(C)cc3)c[nH]c2c1 | 1.2% | 14.1µM* | 0.0% | -52.3% | 6.1% | -6.4%
CN(C)S(=O)(=O)c1ccc(C(=O)OCn2nnc3ccccc3c2=O)cc1 | -7.4% | 0.2% | -1.3% | 10µM* | 10.9% | 1.5%
COc1ccc(OCC#CCN2CCNCC2)cc1 | -6.2% | -25.8% | 15.5% | -3.4% | 1.85µM* | -11.4%
Cc1ccccc1C([O-])=Nc1ccc[n+](-c2nc3ccccc3nc2NS(=O)(=O)c2ccccc2)c1 | 0.7% | -8.5% | u | 78.3% | 11.7µM* | 0.3%
CCOc1cc2c(cc1OCC)-n1cccc1C(c1cc(C)c(OC)cc1C)NC2 (centres undefined) | 0.1% | 13.1% | 6.57µM* | 84.4% | 17.3% | -4.0%
O=C(CS(=O)(=O)c1ccccc1)Nc1ncc([N+](=O)[O-])s1 | -2.3% | u | 11.7% | -16.2% | 0.7% | -12.3%
C=CCN1CCCC1CNC(=O)c1cc(S(N)(=O)=O)cc(OC)c1OC (centres undefined) | x | x | 4.9% | x | -6.5% | x
COc1ccc(N=C2S/C(=C\c3cc(C)n(C)c3C)C(=O)N2CC(C)C)cc1 | -10.5% | -53.9% | u | 26.2% | u | u
C=CCNc1nnc(SC2CC(=O)N(c3ccc(OC)cc3)C2=O)s1 (centres undefined) | -33.4% | 2.82µM* | x | -15.8% | u | -11.9%
Cn1c(=O)[nH]c(=O)c2c1nc(N1CCCC1)n2CCSc1nc2ccccc2[nH]1 | 2.7% | -2.5% | x | 1.0% | 11.6% | 0.5%
NS(=O)(=O)c1cccc(NS(=O)(=O)c2ccc3ccccc3c2)c1 | -2.0% | 25.9% | 30.9% | -22.4% | 35.5% | 2.4%
SMILES | SARS PLpro yeast | Sm TGR inh | Pf growth 48h | AmpC inh no detg | Pf growth 96h | AmpC detergent
COC(=O)c1ccc(C)c(NC(=O)c2nn(C)c(=O)c3ccccc23)c1 | 2.9% | 9.8% | u | 16.3% | 13.1µM* | u
O=S(=O)(/N=C(/Nc1ccc(F)c(F)c1F)c1ccccc1)c1ccccc1 | -0.4% | 8.2% | 14.5% | -18.0% | 34.1% | -2.2%
COC(=O)C1=C(c2ccc(F)cc2OCc2ccccc2)C[C@@H]2CC[C@H]1N2C(=O)NC(C)C | 0.3% | -27.1% | 9.28µM* | 146.7% | u | 7.2%
COc1ccc(CC(=O)Nc2c3c(nn2C(C)(C)C)CS(=O)(=O)C3)cc1OC | -1.7% | 35.5µM* | 28.7% | -4.3% | 8.3% | 2.6%
Cc1cc(C)n(CC(C)O)c(=O)c1C#N (centres undefined) | -0.5% | -4.9% | 5.4% | 0.316µM* | 39.9% | 0.4%
CCN(CC)S(=O)(=O)c1ccc2nc(NC(=O)c3cncc(Br)c3)sc2c1 | x | -4.2% | x | x | x | 17.2%
Cc1ccc(-c2nc3ccccc3[nH]2)cc1NC(=O)c1sc2cc(Cl)ccc2c1Cl | -13.0% | 2.8% | 3.29µM* | -13.3% | u | -1.4%
O=C(CCCN1C(=O)/C(=C/c2ccccc2Cl)SC1=S)N1CCCC1 | -25.5% | 8.1% | u | 126.9% | 9.28µM* | -12.1%
Cc1cccc(NC(=O)CSc2ccc(-c3ccco3)nn2)c1 | 18.9% | 20µM* | 18.4% | 2.6% | 25.9% | u
CCC(=O)N1CCc2cc(Br)cc(S(=O)(=O)N3CCCC(C(=O)NCc4cccc(OC)c4)C3)c21 (centres undefined) | x | -11.9% | x | x | x | 1.5%
CSc1nc(SCC(=O)NC(c2ccccc2)c2ccccc2)c2c3c(sc2n1)CN(C)CC3 | -4.3% | -5.2% | 7.38µM* | 16.3% | 2.94µM* | -8.3%
Cc1cc2cc(CCNC(=O)c3ccc(S(=O)(=O)N4CCCC4)cc3)c(=O)[nH]c2cc1C | x | -0.6% | 9.28µM* | 16.9% | u | -1.9%
CCOC(=O)c1cnc2ccc(OC)cc2c1NCCN1CCOCC1 | 4.3% | -2.7% | u | 5.6% | u | 6.1%
COc1ccc(F)cc1S(=O)(=O)NCCc1csc(-c2ccc(Cl)cc2)n1 | x | -1.6% | x | x | x | 23.1%
C/C=C/c1ccc(OCCn2cncn2)c(OC)c1 | -2.5% | u | 21.2% | -11.3% | -7.5% | -5.5%
COc1ccc(-c2ccc(NS(=O)(=O)c3ccc(OC)c(OC)c3)cc2)nn1 | x | 6.7% | x | x | x | 27.7%
COc1ccc(S(=O)(=O)N2CCN(C(=S)NCCc3ccccc3)CC2)cc1 | -8.6% | -20.5% | 4.15µM* | -45.0% | u | -2.6%
Cc1cccc(C(=O)O[C@H]2[C@H](Cc3ccccc3)NS(=O)(=O)[C@H]3CC4C=C[C@]23O4)c1 | -1.2% | x | x | -32.2% | x | x
Cc1ccc(-c2nnc(CSc3nnc(COc4cccc5ccccc45)n3-c3ccccc3)o2)cc1 | -8.3% | 8.2% | x | 20.1% | 13.1µM* | 5.7%
